Values joined by “and” are separate entries in the source; they are usually repeats but may differ in a detail not shown here. Identical values can stand only once.

The test can be described thus: T. brucei methionyl-tRNA synthetase enzyme inhibition – biochemical, radioactivity, round 1, late-stage follow-up (AID 743060). The note with it: purified enzyme, radiolabel aminoacylation, scintillation, 2 h; at 1 µM; stronger effect = higher value.
With `O=C(NCc1nc2ccccc2[nH]1)C1=C[C@@H](c2ccc(Br)cc2)C[C@@H](OCCCCO)O1`, the inhibition was 84.2%.

`O=C(Nc1ccc(F)c(Cl)c1)C1CC(=O)n2c(nc3ccccc32)N1` (stereo not given): the inhibition was 44.9% and 55.3%.

Turning to `O=C(CCC(=O)Nc1cccc([N+](=O)[O-])c1)NN=Cc1cccs1`, the inhibition worked out at 6.25%.

Turning to `O=C(CC=NOCc1ccc([N+](=O)[O-])cc1)Nc1ccc(Cl)cc1`, the inhibition worked out at 28.6%.

As for `O=C(NCc1nc2ccccc2[nH]1)C1=C[C@@H](c2ccccc2)C[C@@H](OCc2ccc(CO)cc2)O1`, the inhibition was found to be 44.6%.

On to `O=C(Cn1cnc2ccccc21)Nc1cccc([N+](=O)[O-])c1`, for which the inhibition turned out to be 44.9%.

Take `COc1ccc2[nH]c3nc(SCC(=O)Nc4ccc5c(c4)OCO5)nnc3c2c1`: the inhibition came out at 63.4%.

As for `O=C(NCc1nc2ccccc2[nH]1)C1=C[C@@H](c2ccc3c(c2)OCO3)C[C@@H](OCCCCO)O1`, the inhibition was found to be 50.4%.

Regarding `O=C(NCCc1nc2ccccc2[nH]1)c1ccc(Cl)cc1Cl`, the inhibition worked out at 61.9%.

As for `COCCc1nc2ccc(C(=O)NCCc3nc4ccc(OC)cc4[nH]3)cc2o1`, the inhibition is -1.44%.

For the molecule `COc1cccc(NC(=O)C2CC(=O)n3c(nc4ccccc43)N2)c1` (stereo not given), the inhibition was 5.53%.

For the molecule `O=C(N/C(=C\c1cccnc1)c1nc2ccccc2[nH]1)c1cccc(Br)c1`, the inhibition turned out to be 14.4%.

On to `O=C(NNC(=O)c1ccc(-n2cncn2)c([N+](=O)[O-])c1)c1ccc(Cl)cc1`, for which the inhibition worked out at 7.36%.

As to `CC(=O)N(CCc1ccccc1)C1CC(=O)N(c2ccc(Br)cc2)C1=O` (stereo not given), the inhibition was -12.2%.

Take `Cc1cccc(NC(=O)C2CC(=O)n3c(nc4ccccc43)N2)c1` (stereo not given): the inhibition was 3%.

Turning to `CC(C)(C)[C@H]1C=C(C(=O)NCc2nc3ccccc3[nH]2)O[C@@H](OCc2ccc(CO)cc2)C1`, the inhibition was found to be 21.6%.

For `O=C(NCc1nc2ccccc2[nH]1)C1=C[C@@H](c2csc3ccccc23)C[C@@H](OCCCCO)O1`, the inhibition was found to be 20.6%.

For `O=C(Cn1cc(C(=O)c2ccccc2)c2ccccc21)Nc1cccc(C(F)(F)F)c1`, the inhibition stood at 22%.

For `Cc1[nH]c2ccc(Br)cc2c(=O)c1CN1CCCCCC1`, the inhibition amounted to 19.4%.

For the molecule `COc1ccc(NC(=O)C2CC(=O)n3c(nc4ccccc43)N2)cc1` (stereo not given), the inhibition is -18.5%.

With `COc1ccc(NC(=O)CSc2nnc3c4cc(C)ccc4n(C)c3n2)cc1`, the inhibition is -3.06%.

On to `O=C(NCc1nc2ccccc2[nH]1)C1=C[C@H](c2ccc(Br)cc2)C[C@H](OCCCCO)O1`, for which the inhibition is 51.6%.

Regarding `CC(C)c1nc2ccc(C(=O)N(C)CCc3nc4ccc(F)cc4[nH]3)cc2o1`, the inhibition was -1.99%.

Turning to `O=C(Cn1cc(C(=O)c2ccco2)c2ccccc21)Nc1cccc(C(F)(F)F)c1`, the inhibition was found to be 45.2%.

`O=C(NCc1nc2ccccc2[nH]1)C1=C[C@H](c2ccc(Br)cc2)C[C@H](OCc2ccc(CO)cc2)O1`: the inhibition turned out to be 50.3%.

Turning to `CCN(CC)C(=O)C(=O)c1cn(CC(=O)Nc2cccc(C(F)(F)F)c2)c2ccccc12`, the inhibition came out at 95.4%.

For `O=C(Cn1cc(C(=O)C(=O)N2CCOCC2)c2ccccc21)Nc1cccc(C(F)(F)F)c1`, the inhibition stood at 87.5%.

As for `CC(CC(=O)Nc1cccc(Br)c1)=NNC(=O)c1ccc(O)cc1O`, the inhibition is 36.5%.

For `Cc1ccc(C(=O)NCCc2nc3ccccc3[nH]2)cc1C`, the inhibition is -10.8%.

`O=C(NCc1nc2ccccc2[nH]1)C1=C[C@H](C2CC2)C[C@H](OCc2ccc(CO)cc2)O1`: the inhibition is -3.3%.

On to `CCN(CC)C(=O)C(=O)c1cn(CC(=O)Nc2cccc(OC)c2)c2ccccc12`, for which the inhibition was 41.4%.

Consider `Clc1ccc(-c2nnc(SCc3nc4ccccc4[nH]3)o2)c(Cl)c1`, for which the inhibition came out at 75.3%.

For `CCOC(=O)N1CCC(Nc2c(Nc3ccc(F)cc3)c(=O)c2=O)CC1`, the inhibition stood at 28.4%.

Regarding `O=C(NCc1nc2ccccc2[nH]1)C1=C[C@@H](c2ccc(Br)cc2)C[C@@H](OCc2ccc(CO)cc2)O1`, the inhibition stood at 62.1%.

`CN(CC(=O)Nc1ccc(Cl)cc1)C(=O)c1ccc(-n2cncn2)c([N+](=O)[O-])c1`: the inhibition came to 38%.

Values taken from PubChem BioAssay AID743060 (The Scripps Research Institute Molecular Screening Center, 2013).
